Results from PubChem BioAssay (NCATS).
Inconclusive results are not listed. Activity calls are given as the source filed them. Calls come from the whole dose curve; as a rule, active = well fitted curve in the direction sought with a large enough effect; inconclusive = small, poorly fitted or top-dose-only effect, or another doubt; inactive = no such curve, though single readings can be large; an effect the other way counts as inactive or inconclusive.

Legend:
[1] = Cellular Toxicity (caspase-3) Mesangial (AID 660); details: mesangial cells, normalized: DMSO 0%, 100 µM tamoxifen 100%; at 91.7 µM (top of the series);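 note: combined caspase 3 and 7 activity read by Caspase-Glo luminescence; cells exposed to compound for 16 h before the caspase read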
Procedure, shortened: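 Mesangial cells, 1000/well, 5 h settle at 37 °C; compound 16 h, 37 °C; Caspase-Glo 3/7 reagent 20 min RT; luminescence. Norm.: DMSO = 0%, tamoxifen 100 uM = 100%. AC50, Hill fit.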

[2] = Cellular Toxicity (caspase-3) SK-N-SH (AID 661);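 note: 0% = DMSO basal and 100% = 10 µM staurosporine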
Procedure, shortened: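 Human neuroblastoma SK-N-SH, 1500 cells/well, 5 hr pre-incubation, then compound 16 hr, 37 °C. Caspase-Glo 3/7 reagent, 1 hr RT, luminescence. Norm. to DMSO/10 uM staurosporine; Hill-fit AC50.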

[3] = Cellular Toxicity (caspase-3) H-4-II-E (AID 663); details: H-4-II-E rat hepatoma, scaled: DMSO 0%, 100 µM tamoxifen 100%; at 92.2 µM (top of the series);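 note: cells exposed to compound for 16 hr before readout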
Procedure, shortened: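 Apoptosis induction is scored as increased luminescence from caspase 3/7 substrate cleavage in rat hepatoma H-4-II-E cells exposed to compound for 16 hr. Activity is scaled between DMSO and 100 uM tamoxifen.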

[4] = Cellular Toxicity (caspase-3) Hek293 (AID 664); details: HEK293 caspase-3 activation, DMSO = 0%, 100 µM tamoxifen = 100%; at 92.2 µM (top of the series);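 note: cells exposed to compound for 16 h at 37 °C before readout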
Procedure, shortened: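 Cells plated, 5 hr at 37 °C; compounds added; 16 hr at 37 °C; Caspase-Glo 3/7 reagent, 20 min RT; luminescence read. Activation expressed relative to DMSO and 100 uM tamoxifen, AC50 by Hill model.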

[5] = Cellular Toxicity (caspase-3) N2a (AID 665);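 note: compound exposure lasted 16 h at 37 °C before readout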
Procedure, shortened: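 N2a cells, 1500/well, 5 h settle at 37 °C; cpd 16 h, 37 °C; Caspase-Glo 3/7, 1 h RT; luminescence. Norm: DMSO = 0, 10 uM staurosporine = 100%. AC50, Hill fit.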

[6] = Cellular Toxicity (caspase-3) NIH 3T3 (AID 666);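 note: caspase signal read after 16 h compound exposure; 0% = DMSO basal and 100% = 100 µM tamoxifen stimulation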
Procedure, shortened: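 Luminescence from aminoluciferin released by caspase-3/7 cleavage of a peptide substrate served as read-out. Mouse fibroblast NIH 3T3 cells were exposed to compounds over a concentration range for 16 hours, and AC50 values came from standard Hill modelling.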

[7] = Cellular Toxicity (caspase-3) Renal Proximal Tubule (AID 667); details: Potency: caspase-3 activation;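 note: cells exposed to compound for 16 hours at 37 °C before detection; 0% = DMSO basal and 100% = 10 µM staurosporine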
Procedure, shortened: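 In qHTS format, rat primary proximal tubule cells seeded at 1000 per well are exposed to compounds for 16 hours at 37 °C. An increase in Caspase-Glo 3/7 luminescence indicates caspase activation.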

[8] = biological target: Cytochrome P450 3A4 (Homo sapiens) (UniProt P08684); test: qHTS Assay for Inhibitors and Substrates of Cytochrome P450 3A4 (AID 884); note: % is set by controls: 0 for no effect and ±100 for the full control effect; nearly all actives have a fitted effect of over 50% in size
Sequence of Cytochrome P450 3A4 (Homo sapiens) (P08684 whole entry, looked up): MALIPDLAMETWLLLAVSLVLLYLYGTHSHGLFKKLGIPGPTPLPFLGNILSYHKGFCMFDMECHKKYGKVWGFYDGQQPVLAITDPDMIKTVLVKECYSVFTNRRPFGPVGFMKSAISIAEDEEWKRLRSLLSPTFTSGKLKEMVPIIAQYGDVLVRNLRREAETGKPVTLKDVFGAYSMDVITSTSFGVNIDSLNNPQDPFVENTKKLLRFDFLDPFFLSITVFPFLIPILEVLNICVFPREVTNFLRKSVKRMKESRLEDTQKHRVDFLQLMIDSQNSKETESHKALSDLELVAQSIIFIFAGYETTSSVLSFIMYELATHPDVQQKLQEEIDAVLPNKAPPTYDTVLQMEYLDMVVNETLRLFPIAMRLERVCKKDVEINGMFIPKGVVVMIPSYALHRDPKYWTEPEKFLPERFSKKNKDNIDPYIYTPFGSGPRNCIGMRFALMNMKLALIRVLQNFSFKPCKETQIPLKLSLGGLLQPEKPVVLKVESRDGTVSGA
Procedure, shortened: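 20 nM human CYP3A4 with 25 uM Luciferin-PPXE (at KM) in 200 mM KPO4, preincubated 10 min with compound; NADPH regeneration started a 60 min RT reaction. Luciferin detected by luminescence, normalized to 57 uM ketoconazole as full inhibition.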

[9] = Cell Viability - LYMP2-001 (AID 921);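 note: cells exposed to compound for 24 h at 37 °C; 0% = DMSO only and full inhibition = tetraoctylammonium bromide control wells; nearly all actives have a fitted effect of over 70% in size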
Procedure, shortened: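 qHTS, 1536-well; lymphoblastoid cells, 24 hr compound, 37 C; ATP by CellTiter-Glo, 30 min RT; luminescence; Hill-fit AC50.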

CC(=O)c1ccccc1[N+](=O)[O-]
inactive: caspase-3 activation [1] -0.0773% | outcome [2] | caspase-3 activation [3] 0.797% | caspase-3 activation [4] 1.17% | outcome [5] | outcome [6] | Potency [7] | Potency [8] | Potency [9]

C=CCCCCCCC=C
inactive: caspase-3 activation [1] 4.38% | outcome [2] | caspase-3 activation [3] 1.95% | caspase-3 activation [4] 5.13% | outcome [5] | outcome [6] | Potency [7] | Potency [8] | Potency [9]

CC(N)CN (stereo unspecified)
inactive: caspase-3 activation [1] 2.7% | outcome [2] | caspase-3 activation [3] 0.364% | caspase-3 activation [4] 3.47% | outcome [5] | outcome [6] | Potency [7] | Potency [8] | Potency [9]

O=C(O)c1ccccc1C(=O)O
inactive: caspase-3 activation [1] 1.74% | outcome [2] | caspase-3 activation [3] -0.105% | caspase-3 activation [4] 3.14% | outcome [5] | outcome [6] | Potency [7] | Potency [8] | Potency [9]

CCNS(=O)(=O)c1ccc(C)cc1
inactive: caspase-3 activation [1] -0.106% | outcome [2] | caspase-3 activation [3] -1.14% | caspase-3 activation [4] -2.66% | outcome [5] | outcome [6] | Potency [7] | Potency [8] | Potency [9]

CC(C)(O)C(=O)O
inactive: caspase-3 activation [1] -0.246% | outcome [2] | caspase-3 activation [3] -0.178% | caspase-3 activation [4] 0.779% | outcome [5] | outcome [6] | Potency [7] | Potency [8] | Potency [9]

FC(F)(F)c1cccc(Cl)c1
inactive: caspase-3 activation [1] -0.53% | outcome [2] | caspase-3 activation [3] 0.296% | caspase-3 activation [4] 0.768% | outcome [5] | outcome [6] | Potency [7] | Potency [8] | Potency [9]

CCNc1ccccc1
inactive: caspase-3 activation [1] -0.0326% | outcome [2] | caspase-3 activation [3] -0.349% | caspase-3 activation [4] -0.687% | outcome [5] | outcome [6] | Potency [7] | Potency [8] | Potency [9]

CCCCCCCCN
inactive: caspase-3 activation [1] -0.125% | outcome [2] | caspase-3 activation [3] 0.977% | caspase-3 activation [4] 0.408% | outcome [5] | outcome [6] | Potency [7] | Potency [8] | Potency [9]

O=[N+]([O-])c1c(Cl)cc(Cl)cc1Cl
inactive: caspase-3 activation [1] -0.0612% | outcome [2] | caspase-3 activation [3] 0.356% | caspase-3 activation [4] -0.873% | outcome [5] | outcome [6] | Potency [7] | Potency [8] | Potency [9]

CC(C)C(C)C
inactive: caspase-3 activation [1] 0.762% | outcome [2] | caspase-3 activation [3] -0.199% | caspase-3 activation [4] -1.39% | outcome [5] | outcome [6] | Potency [7] | Potency [8] | Potency [9]

CCC(O)C(C)(C)C (stereo unspecified)
inactive: caspase-3 activation [1] 0.94% | outcome [2] | caspase-3 activation [3] -0.43% | caspase-3 activation [4] 1.79% | outcome [5] | outcome [6] | Potency [7] | Potency [8] | Potency [9]

C=C(C)C(=O)OCC(C)O (stereo unspecified)
inactive: caspase-3 activation [1] 0.397% | outcome [2] | caspase-3 activation [3] 0.102% | caspase-3 activation [4] -1.45% | outcome [5] | outcome [6] | Potency [7] | Potency [8] | Potency [9]

C=Cc1ccccn1
inactive: caspase-3 activation [1] 2.96% | outcome [2] | caspase-3 activation [3] 1.92% | caspase-3 activation [4] 3.43% | outcome [5] | outcome [6] | Potency [7] | Potency [8] | Potency [9]

CCCOCC(C)OCC(C)O (stereo unspecified)
inactive: caspase-3 activation [1] -0.26% | outcome [2] | caspase-3 activation [3] -0.229% | caspase-3 activation [4] 0.323% | outcome [5] | outcome [6] | Potency [7] | Potency [8] | Potency [9]

COC(=O)c1ccccc1
inactive: caspase-3 activation [1] 0.596% | outcome [2] | caspase-3 activation [3] 3.83% | caspase-3 activation [4] -1.66% | outcome [5] | outcome [6] | Potency [7] | Potency [8] | Potency [9]

Cc1cccc(C(=O)O)c1[N+](=O)[O-]
inactive: caspase-3 activation [1] 0.577% | outcome [2] | caspase-3 activation [3] 0.904% | caspase-3 activation [4] 3.47% | outcome [5] | outcome [6] | Potency [7] | Potency [8] | Potency [9]

BrC(Br)C(Br)Br
inactive: caspase-3 activation [1] -0.634% | outcome [2] | caspase-3 activation [3] 0.661% | caspase-3 activation [4] -0.575% | outcome [5] | outcome [6] | Potency [7] | Potency [8] | Potency [9]

O=C(O)c1ccccc1Cl
inactive: caspase-3 activation [1] -0.834% | outcome [2] | caspase-3 activation [3] 0.73% | caspase-3 activation [4] -0.14% | outcome [5] | outcome [6] | Potency [7] | Potency [8] | Potency [9]

Cc1cccc2cccnc12
inactive: caspase-3 activation [1] -0.268% | outcome [2] | caspase-3 activation [3] 0.865% | caspase-3 activation [4] -1.22% | outcome [5] | outcome [6] | Potency [7] | Potency [8] | Potency [9]

Nc1cc(S(=O)(=O)O)ccc1O
inactive: caspase-3 activation [1] 0.554% | outcome [2] | caspase-3 activation [3] -0.224% | caspase-3 activation [4] -0.175% | outcome [5] | outcome [6] | Potency [7] | Potency [8] | Potency [9]

c1ccc(Oc2ccccc2)cc1
inactive: caspase-3 activation [1] 0.858% | outcome [2] | caspase-3 activation [3] 0.181% | caspase-3 activation [4] -1.47% | outcome [5] | outcome [6] | Potency [7] | Potency [8] | Potency [9]

Nc1ccccc1S(=O)(=O)O
inactive: caspase-3 activation [1] -0.218% | outcome [2] | caspase-3 activation [3] -0.112% | caspase-3 activation [4] 1.83% | outcome [5] | outcome [6] | Potency [7] | Potency [8] | Potency [9]

C=C(C)C1CC=C(C)C(OC(C)=O)C1 (stereo unspecified)
inactive: caspase-3 activation [1] -0.114% | outcome [2] | caspase-3 activation [3] 2.65% | caspase-3 activation [4] 1.35% | outcome [5] | outcome [6] | Potency [7] | Potency [8] | Potency [9]
